GLA spleen mod – qHTS Assay for Inhibitors and Activators of Human alpha-Galactosidase From Spleen Homogenate. Potency, µM (top dose mostly 80 µM), for inactives: at the highest dose activity change, negative = inhibition, actives largely listed as inhibitors. human spleen homogenate, 4MU-alpha-Gal fluorescence, 40 min. AID 2107, 2009. actives 0.008% (n = 240,000);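 further: potency means the concentration at half of the fitted maximal effect; 0% = enzyme with vehicle and -100% = no enzyme basal signal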
Target sequence (P06280 32-429 limits assumed): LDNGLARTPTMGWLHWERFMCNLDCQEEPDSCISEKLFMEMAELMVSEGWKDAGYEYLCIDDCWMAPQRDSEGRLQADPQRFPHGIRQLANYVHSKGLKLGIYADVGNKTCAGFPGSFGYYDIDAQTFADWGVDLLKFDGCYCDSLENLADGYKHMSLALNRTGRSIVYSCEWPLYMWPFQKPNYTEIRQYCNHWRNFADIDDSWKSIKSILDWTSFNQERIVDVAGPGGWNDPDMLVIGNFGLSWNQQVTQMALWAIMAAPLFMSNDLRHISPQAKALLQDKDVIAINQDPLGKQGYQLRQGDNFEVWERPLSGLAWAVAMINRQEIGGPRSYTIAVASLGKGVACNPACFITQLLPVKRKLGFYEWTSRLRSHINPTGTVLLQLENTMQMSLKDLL
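Inhibition or activation of alpha-galactosidase in human spleen homogenate is scored by 4-MU fluorescence after 40 min at 37C, pH 5.0, with 1 mM substrate. AC50s come from concentration-response fitted to the Hill equation.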
GAA inhib – qHTS Assay for Inhibitors of Human alpha-Glucosidase as a Potential Chaperone Treatment of Pompe Disease; Lysosomal alpha-glucosidase (Homo sapiens), P10253; purified human GAA, 4-MU-alpha-glucoside fluorescence; Potency, µM (doses to about 76.9 µM), for the others: at the highest dose activity change, negative = inhibition, most hits filed as inhibitors; actives 0.005% (n = 200,000); AID 1466, 2008;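 further: potency means the concentration at half of the fitted maximal effect; plate controls were uninhibited enzyme wells for no effect and no-enzyme background for full effect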
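Enzyme (4 nM final) mixed with compound (up to 77 uM), then 4-MU-alpha-D-pyranoside (400 uM final) added; 20 min at room temperature, pH 5.0. Reaction stopped at pH 10, fluorescence read, AC50 derived by Hill fit.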
GAA glycogen – qHTS Assay for Inhibitors and Activators of Human alpha-Glucosidase Cleavage of Glycogen; Potency, µM (titrated, usually from 76.4 µM), inactives show at the top dose activity change, negative = inhibition, usual class: inhibitors; actives 0.38% (n = 300,000); AID 2100, 2009; recombinant GAA, glycogen substrate, Amplex Red glucose oxidase fluorescence;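 further: potency means the concentration at half of the fitted maximal effect; 0% = full enzyme reaction and -100% = no-enzyme basal signal; the screen sought inhibitors and activators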
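Recombinant human alpha-glucosidase (4 nM final) hydrolysed bovine liver glycogen (30 ug) for 40 min at 37 C in pH 5.0 citrate/phosphate with 0.01% Tween-20. Released glucose detected by glucose oxidase/Amplex Red, Ex 573/Em 610 nm. Compounds up to 77 uM; AC50 from Hill fits.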
GLA inh pH 4.5 – qHTS Assay for Inhibitors of Human alpha-Galactosidase at pH 4.5; Alpha-galactosidase A (Homo sapiens), P06280; purified enzyme, 4-MU-alpha-Gal fluorescence, pH 4.5; activity change, negative = inhibition, % at 105 µM; 230,000 tested, under 10 active;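 further: 0% = full activity with enzyme and -100% = basal without enzyme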
aGlu spleen mod – qHTS Assay for Inhibitors and Activators of Human alpha-Glucosidase From Spleen Homogenate; Lysosomal alpha-glucosidase (Homo sapiens), P10253; human spleen homogenate, 4-MU-alpha-glucoside fluorescence; Potency, µM (highest dose often 79.9 µM), for inactives: at the highest dose activity change, negative = inhibition, usual class: inhibitors; actives 0.006% (n = 240,000);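 further: potency means the concentration at half of the fitted maximal effect; 0% = enzyme with vehicle and -100% = no enzyme basal signal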
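AC50 values come from Hill-equation fits of concentration-response data, normalized to no-enzyme and full-activity controls. Enzyme source: 1 ug human spleen homogenate; 1 mM fluorogenic 4-MU glucoside, pH 5.0 citrate buffer, 37 C, 40 min.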
N370S GC mod – qHTS Assay for Inhibitors and Activators of N370S glucocerebrosidase as a Potential Chaperone Treatment of Gaucher Disease | Lysosomal acid glucosylceramidase (Homo sapiens), P04062 | Potency, µM (series often up to 59.4 µM), for the others: top-dose activity change, negative = inhibition, hits mostly inhibitors | actives 0.092% (n = 330,000) | N370S GC spleen homogenate, 4MU-glucoside fluorescence;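 further: potency means the concentration at half of the fitted maximal effect; 0% = full enzyme activity and -100% = no enzyme basal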
* = called active by the depositor; ? = inconclusive; / = no result given; ! = a repeat was not active; [ ] = another dose, or the depositor's remark. In the library only some 0.41% were active in any assay of this set; here they are far more common. The call rests on the fitted dose curve; in most records, active means well fitted curve in the direction sought with a large enough effect; inconclusive means small, poorly fitted or top-dose-only effect, or another doubt; inactive means no such curve, though single readings can be large; an effect the other way counts as inactive or inconclusive.

SMILES | GLA spleen mod | GAA inhib | GAA glycogen | GLA inh pH 4.5 | aGlu spleen mod | N370S GC mod
Oc1ccc(/C=N/NP(=S)(c2ccccc2)c2ccccc2)cc1O | 4% | -7% | 16µM* | -27 | -2% | 2%
CC(=O)OCC[N+](C)(C)C | -12% | -1%[15.4 µM] | 9.9µM*! | 2 | 2% | 11%
CC(C)NC[C@@H](O)COc1cccc2[nH]ccc12 | 8% | / | / | 7 | 11% | 11%
O=C(O)C(Cl)(Cl)Br | -1% | / | / | / | 0% | -11%
O=S(=O)(O)F | 5% | / | / | / | 9% | -7%
O=[N+]([O-])c1ccc2c3c(cccc13)CC2 | 26% | / | / | / | -1% | 3%
S=C=Nc1cccc2ccccc12 | -11% | / | / | / | -4% | -1%
CCCCC/C=C\C/C=C\C/C=C\C/C=C\CCCC(=O)NCCCl | -8% | / | / | -14 | -11% | ?
C=CCN1CCc2cccc3c2[C@H]1Cc1ccc(O)c(O)c1-3 | / | / | 6.3µM* | / | / | -12%
Oc1ccc(/C=N/NP(=S)(c2ccccc2)c2ccccc2)c(O)c1O | -2% | ? | 16µM* | -8 | -4% | /
Nc1ccc2c3c(cccc13)CC2 | 9% | 4% | 25µM* | 7 | -11% | -3%
Cc1onc(-c2ccccc2)c1C(=O)Nc1ccc(S(=O)(=O)N2CCCC2)cc1 | 4% | -2% | 14µM* | -3 | 2% | -8%
CCCN1CCc2cc(O)cc3c2C1Cc1ccc(O)c(O)c1-3 (centres undefined) | 4% | / | / | -2 | -6% | 2%
CC(C)NCC(O)COc1cccc2[nH]ccc12 (centres undefined) | 10µM*! | -8%[15.4 µM] | -2% | -3 | 0% | 8%
Oc1cc2c(cc1O)[C@H]1c3ccccc3CN[C@@H]1CC2 | -3% | -6%[15.4 µM] | 2.5µM* | 8 | 7% | -4%
c1ccc2c(c1)Nc1ccccc1S2 | -3% | 2%[15.4 µM] | 18µM* | 17 | -3% | -2%
Cc1[nH]c2ccc(OC(F)(F)F)cc2c1CCNCc1ccc(Cl)cc1 | / | / | 2% | / | / | ?
Oc1ccccc1/C=N/NP(=S)(c1ccccc1)c1ccccc1 | -12% | -7% | -3% | -17 | -1% | 5%
CCOc1cccc(CNCCc2c(C)[nH]c3ccc(OC(F)(F)F)cc23)c1O | / | / | 3% | / | / | 8.9µM*
Cc1[nH]c2ccc(OC(F)(F)F)cc2c1CCNCc1cccc([N+](=O)[O-])c1 | / | / | -2% | / | / | 16µM*
CC(=O)[O-].CC(=O)[O-].O.O.[Cd+2] | -12% | / | / | / | -6% | 5%
Cc1cc(C(=O)CS(=O)(=O)c2ccc(F)cc2)cc(C)c1OC(=O)N(C)C | 28µM* | -1% | -5% | 11 | ? | 4%
CN(C)C(=O)Oc1c(Cl)cc(Cl)c2ccccc12 | 1% | -8% | 1% | -10 | -5% | -8%
C[C@@H]1O[C@@H](O[C@H]2CC[C@@H](O[C@H]3[C@H](O)C[C@H](c4ccc5c(c4O)C(=O)C4=C(C5=O)[C@@]5(O)C(=O)C[C@](C)(O[C@H]6CC[C@H](O[C@H]7C=CC(=O)[C@H](C)O7)[C@H](C)O6)C[C@@]5(O)C=C4)O[C@@H]3C)O[C@H]2C)C=CC1=O | 7% | / | / | / | -7% | -2%
